# Inconclusive results are not listed. Where a call stands in place of a potency, no number is given. Unmarked numbers belong to inactive results. Active and inactive are the calls of the source. The call rests on the fitted dose curve; in most records, active means well fitted curve in the direction sought with a large enough effect; inconclusive means small, poorly fitted or top-dose-only effect, or another doubt; inactive means no such curve, though single readings can be large; an effect the other way counts as inactive or inconclusive. Square brackets hold non-standard residues; d marks the D form. Peptide text beside a SMILES is read from it. * marks the point of attachment. Dolaproine = CO[C@@H]([C@@H]1CCCN1)[C@@H](C)C(=O)O; Dil = CC[C@H](C)[C@H](NC)[C@@H](CC(=O)O)OC; Doe = c1ccc(C[C@H](N*)c2nccs2)cc1; Aib = CC(C)(N)C(=O)O
# Key:
# [1] = target: Aldehyde dehydrogenase, mitochondrial (Homo sapiens) (UniProt P05091); assay: qHTS for Inhibitors of the Aldehyde Dehydrogenase Family (ALDH2) Primary screen (AID 2061308); further: nearly all actives have a fitted effect of over 55% in size
# [2] = target: Retinaldehyde dehydrogenase 3 (Homo sapiens) (UniProt P47895); assay: qHTS for Inhibitors of the Aldehyde Dehydrogenase Family (ALDH1A3) Validation screen (AID 2061312); further: nearly all actives have a fitted effect of over 45% in size
# [3] = target: Retinaldehyde dehydrogenase 3 (Homo sapiens) (UniProt P47895); assay: qHTS for Inhibitors of the Aldehyde Dehydrogenase Family (ALDH1A3) Primary screen (AID 2061315)
# [4] = target: Retinal dehydrogenase 2 (Homo sapiens) (UniProt O94788); assay: qHTS for Inhibitors of the Aldehyde Dehydrogenase Family (ALDH1A2) Confirmation screens (AID 2061314); further: nearly all actives have a fitted effect of over 65% in size
# [5] = target: Aldehyde dehydrogenase 1A1 (Homo sapiens) (UniProt P00352); assay: qHTS for Inhibitors of the Aldehyde Dehydrogenase Family (ALDH1A1) Confirmatory screens (AID 2061316); further: nearly all actives have a fitted effect of over 65% in size
# [6] = BET inhibitor-based combinations targeting novel dependencies in MECOM-rearranged (r) AML: SET-2 cell line (AID 2202231); settings: SET-2 AML cells viability, CellTiter-Glo luminescence, 48 h; viability: active compounds read low, concentration not given here; further: potency means the concentration at half of the fitted maximal effect; nearly all actives have a fitted effect of over 35% in size
# How it was run: (§1)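 Viability of cells (500 per well) is scored by luminescent CellTiter-Glo at 48 hr post-dosing. Eleven-point titrations are normalized to DMSO and empty controls and reduced to AUC values.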
# [7] = BET inhibitor-based combinations targeting novel dependencies in MECOM-rearranged (r) AML: OCI-AML3 cell line (AID 2202232); settings: Potency: OCI-AML3 viability; further: potency means the concentration at half of the fitted maximal effect; nearly all actives have a fitted effect of over 35% in size
# How it was run: as §1
# [8] = BET inhibitor-based combinations targeting novel dependencies in MECOM-rearranged (r) AML: UCSD-AML1 cell line (AID 2202235); further: potency means the concentration at half of the fitted maximal effect; nearly all actives have a fitted effect of over 40% in size
# How it was run: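 Using pin-tool transfer, drugs were added in 11 doses to cells (500/well), incubated 48 hr, and assessed with CellTiter-Glo. Z-AUC is a mean-centring transformation applied separately to each screened line.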
smiles,measurement,setting,value
COc1cc(CCNCc2ccccc2O)c(OC)cc1C#N,Potency,[1],inactive
same,Potency,[2],inactive
same,Potency,[3],inactive
C[C@H]1O[C@@H](O[C@H]2CC[C@]3(CO)C4CC[C@]5(C)[C@@H](C6=CC(=O)OC6)CC[C@]5(O)[C@@H]4CC[C@H]3C2)[C@H](O)[C@H](O)[C@@H]1O[C@@H]1O[C@H](CO)[C@@H](O)[C@H](O)[C@H]1O (stereo not given in full),Potency,[1],inactive
same,Potency,[4],inactive
same,Potency,[3],inactive
same,Potency,[5],inactive
N#Cc1ccccc1-c1cc(-c2ccccn2)cn(-c2ccccc2)c1=O,Potency,[1],inactive
same,Potency,[2],inactive
same,Potency,[3],inactive
Fc1cc(F)c2c(c1)C1C=CCC1C(c1cccnc1)N2 (stereo not given),Potency,[1],inactive
same,Potency,[3],inactive
Cc1ccccc1C(C(=O)NC1CCCCC1)N(C(=O)Cn1ccnc1C)c1cccc(F)c1 (stereo not given),Potency,[1],inactive
same,Potency,[3],inactive
CC(=O)OC[C@H](N)C(=O)c1ccccc1,Potency,[1],inactive
same,Potency,[3],inactive
Cc1cccc(NC(=O)NC2N=C(c3ccccc3)c3ccccc3N(CC(=O)c3ccccc3C)C2=O)c1 (stereo not given),Potency,[1],inactive
same,Potency,[2],inactive
same,Potency,[3],inactive
C[C@]12CC[C@@H](O[C@@H]3O[C@H](CO)[C@@H](O)[C@H](O)[C@H]3O)C[C@@]1(O)CCC1C2CC[C@]2(C)[C@@H](C3=CC(=O)OC3)CC[C@]12O (stereo not given in full),Potency,[1],inactive
same,Potency,[3],inactive
Cc1cc(-c2nnc3n2CCCCC3)c(C)n1-c1ccc(C(C)(C)C)cc1,Potency,[1],inactive
same,Potency,[3],inactive
O=C1CN=C(c2ccccc2Cl)c2cc(Br)ccc2N1,Potency,[1],inactive
same,Potency,[2],inactive
same,Potency,[3],inactive
CC1=CC(=O)[C@@H](O)[C@]2(C)C3[C@@H](O)[C@@H]4OC(=O)[C@@H]([C@H]4C)[C@]3(C)C(=O)[C@H](O)[C@@H]12 (stereo not given in full),Potency,[1],inactive
C[C@@H](CN1CCC2(CC1)C(=O)NCN2c1cccc(F)c1)NC(=O)c1ccc(Br)cc1,Potency,[1],inactive
same,Potency,[2],inactive
same,Potency,[3],inactive
COc1ccc(C(C)(C)C)cc1CN[C@H]1C2CCN(CC2)[C@H]1C(c1ccccc1)c1ccccc1,Potency,[1],inactive
same,Potency,[2],inactive
same,Potency,[3],inactive
C[C@@H]1C[C@@H](O)[C@]2(O)O[C@@H]3C[C@@]4(C=O)C(CC[C@@H]5C4CC[C@]4(C)[C@@](O)(C6=CC(=O)OC6)CC[C@]54O)C[C@H]3OC2O1 (stereo not given in full),Potency,[1],inactive
C[C@H]1CN(Cc2ccc(CC(=O)N3CCC(Nc4cccc(F)c4)CC3)cc2)CCN1,Potency,[1],inactive
same,Potency,[2],inactive
same,Potency,[3],inactive
Cc1sc2c(c1C)C(c1ccc(Cl)cc1)=NC(CC(=O)Nc1ccc(O)cc1)c1nnc(C)n1-2 (stereo not given),Potency,[1],inactive
same,Potency,[2],inactive
same,Potency,[3],inactive
same,Potency,[6],1320 nM (active)
same,Potency,[7],263 nM (active)
same,Potency,[8],742 nM (active)
C[C@@H]1[C@H](O)[C@@H](C)/C=C/C=C/CC/C=C/C=C/C=C/C=C/[C@H](O[C@H]2O[C@@H](C)[C@H](O)[C@@H](N)[C@H]2O)C[C@@H]2O[C@](O)(C[C@@H](O)[C@H](O)CC[C@@H](O)C[C@@H](O)C[C@@H](O)CC(=O)O[C@H]1C)C[C@H](O)[C@H]2C(=O)O,Potency,[1],inactive
same,Potency,[3],inactive
CCOc1ccc(CCNC(=O)c2cc3cccnc3n2Cc2cccc(C)c2)cc1OCC,Potency,[1],inactive
same,Potency,[3],inactive
CC(C)[C@H]1OC(=O)[C@H](Cc2ccccc2)N(C)C(=O)[C@@H](C(C)C)OC(=O)[C@H](Cc2ccccc2)N(C)C(=O)[C@@H](C(C)C)OC(=O)[C@H](Cc2ccccc2)N(C)C1=O,Potency,[1],inactive
same,Potency,[3],inactive
CCCOC(=O)Cc1ccc(OCC(=O)N(CC)CC)c(OC)c1,Potency,[1],inactive
same,Potency,[3],inactive
CC(=O)O[C@H]1C[C@]2(O)[C@@H]3CC[C@@H]4C[C@@H](O)CC[C@]4(C)[C@H]3CC[C@]2(C)[C@H]1c1ccc(=O)oc1,Potency,[1],inactive
same,Potency,[3],inactive
COc1cccc(CNc2ccc(C(=O)Nc3nccs3)cc2)c1O,Potency,[1],inactive
same,Potency,[3],inactive
C=CCN1C[C@H](C)N([C@H](c2ccc(C(=O)N(CC)CC)cc2)c2cccc(OC)c2)C[C@H]1C,"activity change, negative = inhibition",[1],-7.89% [at 11.2 µM]
same,"activity change, negative = inhibition",[3],6.9% [at 11.2 µM]
C#CCO[C@H]1CN2CCC1CC2,Potency,[1],inactive
same,Potency,[3],inactive
CCOc1ccc(CCNC(=O)c2cc3sccc3n2CCN(C)C)cc1OCC,Potency,[1],inactive
same,Potency,[3],inactive
CC[C@H](C)[C@@H]([C@@H](CC(=O)N1CCC[C@H]1[C@H](OC)[C@@H](C)C(=O)N[C@@H](Cc1ccccc1)c1nccs1)OC)N(C)C(=O)[C@@H](NC(=O)C(C)(C)N)C(C)C (H-[Aib]V[Dil][Dolaproine]-Doe),Potency,[1],inactive
same,Potency,[3],inactive
C[n+]1cc(P(=S)(c2ccccc2)c2ccccc2)n2ccccc21,Potency,[1],inactive
same,Potency,[3],inactive
C[C@H](CCC(=O)O)C[C@H](C)C[C@H](C)C(=O)/C=C(\O)[C@H](C)C[C@H](C)C/C=C/[C@@H](C)[C@@H](O)[C@@H](C)[C@@H](O)C[C@@H]1CC[C@@](C)([C@H]2CC[C@@](C)([C@@H](C)O)O2)O1,Potency,[1],inactive
same,Potency,[3],inactive
CN1Cc2c(ccc3c2OCO3)[C@@H]2[C@H]1c1cc3c(cc1C[C@@H]2O)OCO3,Potency,[1],inactive
same,Potency,[3],inactive
CC(=O)O[C@H]1C(=O)[C@]2(C)C(O)C[C@H]3OC[C@@]3(OC(C)=O)[C@H]2[C@H](OC(=O)c2ccccc2)[C@]2(O)C[C@H](O)C(C)=C1C2(C)C (stereo not given in full),Potency,[1],inactive
same,Potency,[3],inactive
Cc1cccc(NC(=O)N[C@H]2CN(C)c3ccccc3C(c3ccccc3)=N2)c1,Potency,[1],inactive
same,Potency,[3],inactive
COC(=O)c1nc(-c2cccc3ccccc23)oc1OC,Potency,[1],inactive
same,Potency,[3],inactive

# From PubChem BioAssay (NCATS)
